An excerpt weighted towards active compounds, which were near 6.5% of everything screened.
Spn PMK inh = blocks S. pneumoniae phosphomevalonate kinase. inhibition, % at 10 µM. purified PMK, PK/LDH-coupled NADH absorbance 340 nm. AID 539. 65,000 tested, 0.49% active;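 active means top-ranked compounds by inhibition in the single 10 µM screen, taking a fixed number of the strongest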;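 further: 0% = full reaction with DMSO carrier and 100% = background rate without enzyme reaction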
A340 absorber = compound absorbs light at 340 nm; 65,000 tested, under 10 active; fold change at 10 µM; compound absorbance at 340 nm, fold over control;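 active means at 10 µM dose, initial 340 nm absorbance at least 2 fold that of control wells; inactive means change under 2 fold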;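 further: initial absorbance extrapolated from kinetic A340 decline of NADH oxidation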
NADH enzymes = inhibition of NAD/NADH coupling enzymes, library profiling; IC50, µM (titrated, usually from 10 µM), for the others: top-dose inhibition; coupled PK/LDH NADH assays, four targets; 65,000 tested, 0.02% active;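 active means single-dose screening hits from any of four coupled enzyme assays that gave an IC50 when retested across doses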;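 further: the DPM-DC format reads NADH fluorescence rather than 340 nm absorbance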
Fluor 339 460 = intrinsic fluorescence of library compounds, ex339/em460 – biochemical, MLSMR library, data from DPM-DC assay, artefact control, profiling panel; compound autofluorescence, ex339/em460 nm, NADH buffer; active compounds read high; 1 = no-compound wells, NADH background; fluorescence fold increase at 10 µM; 65,000 tested, 5.5% active; AID 709;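 active means at 10 µM, mean starting fluorescence two-fold or more over control wells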;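 further: signal is the first read of a kinetic run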
Spn MK inh = inhibitors of Streptococcus pneumoniae mevalonate kinase | purified MK, PK/LDH-coupled NADH absorbance 340 nm | inhibition, % at 10 µM | 65,000 tested, 0.48% active | AID 555;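 active means ranked among the strongest by inhibition in the single 10 µM screen, a fixed top-ranked set picked for dose follow-up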
DPM-DC inhibit = S. pneumoniae DPM-DC inhibition | purified DPM-DC, PK/LDH coupled NADH fluorescence | calls only at 10 µM | 65,000 tested, 0.49% active | AID 556;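 active means the 320 compounds with the highest percent inhibition in the single-dose primary screen, excluding strongly autofluorescent ones, cut at about 32% in these data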;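 further: kinetic rate of NADH fluorescence loss reporting ADP formed by the decarboxylase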
* = called active by the depositor.

What do the screens show for `COc1ccccc1N/C(N)=N/c1nc(CSc2ccc(C)cc2)cc(=O)[nH]1`?
Spn PMK inh: 12; A340 absorber: 1; NADH enzymes: 8%; Fluor 339 460: 1.1; Spn MK inh: 11; DPM-DC inhibit: inactive

What do the screens show for `CCOC(=O)c1c(NC(=O)c2ccc(Br)o2)sc(C)c1CC`?
Spn PMK inh: 0; A340 absorber: 1.1; NADH enzymes: 2%; Fluor 339 460: 2.1*; Spn MK inh: 3

How did CCOC(=O)C1CCCCN1C(=O)CCc1c(C)nc2cc(-c3ccccc3)nn2c1C (stereo not drawn) do in these assays?
Spn PMK inh: 13; A340 absorber: 1.1; NADH enzymes: 13%; Fluor 339 460: 1.9; Spn MK inh: 7; DPM-DC inhibit: inactive

Results for COC(=O)c1[nH]c2ccc(C)cc2c1NC(=O)C(C)N1CCN(C2CCCCC2)CC1 (stereo not drawn) ?
Spn PMK inh: 8; A340 absorber: 1.1; NADH enzymes: 8%; Fluor 339 460: 3.5*; Spn MK inh: 7

Results for CCOC(=O)C1=C(N)OC2=C(C(=O)CCC2)C1c1cccnc1 (stereo not drawn) ?
Spn PMK inh: 0; A340 absorber: 1; NADH enzymes: 4%; Fluor 339 460: 1.1; Spn MK inh: 12; DPM-DC inhibit: inactive

What do the screens show for `COc1ccc(CN2CCN(C(=O)CN3C(=O)C4C5C=CC(C5)C4C3=O)CC2)c(OC)c1OC` (stereo not drawn)?
Spn PMK inh: 19; A340 absorber: 0.98; NADH enzymes: 9%; Fluor 339 460: 1.1; Spn MK inh: 7; DPM-DC inhibit: inactive

What do the screens show for `COc1ccc(OC(C)=O)c(C2c3cc(OC)c(OC)cc3CCN2C(C)=O)c1` (stereo not drawn)?
Spn PMK inh: 20; A340 absorber: 1; NADH enzymes: 8%; Fluor 339 460: 1.1; Spn MK inh: 4; DPM-DC inhibit: inactive

How did COc1ccc2c(c1OC)C(=O)N1C2SC[C@H]1C(=O)NC1CC(C)(C)NC(C)(C)C1 (stereo partly drawn) do in these assays?
Spn PMK inh: 22; A340 absorber: 1; NADH enzymes: 9%; Fluor 339 460: 1.1; Spn MK inh: 4; DPM-DC inhibit: inactive

How did OCCNc1nc(-c2ccccc2)c2ccccc2n1 do in these assays?
Spn PMK inh: 12; A340 absorber: 1; NADH enzymes: 8%; Fluor 339 460: 2.4*; Spn MK inh: 3

What do the screens show for `COc1ccc(C2CC(c3cccs3)n3nc(N)nc3N2)cc1` (stereo not drawn)?
Spn PMK inh: 0; A340 absorber: 0.98; NADH enzymes: 1%; Fluor 339 460: 2*; Spn MK inh: 3; DPM-DC inhibit: inactive

Results for Cc1c(O)c(CN2CCCCC2)cc2c3c(c(=O)oc12)CCC3 ?
Spn PMK inh: 5; A340 absorber: 1; NADH enzymes: 2%; Fluor 339 460: 2.5*; Spn MK inh: 0

What do the screens show for `COc1ccc2oc(=O)c(C(=O)NCC3CCCO3)cc2c1` (stereo not drawn)?
Spn PMK inh: 7; A340 absorber: 1; NADH enzymes: 8%; Fluor 339 460: 5.1*; Spn MK inh: 9

Results for CC(C)n1nnnc1SCC(=O)NCc1cccs1 ?
Spn PMK inh: 3; A340 absorber: 1; NADH enzymes: 4%; Fluor 339 460: 1.1; Spn MK inh: 10; DPM-DC inhibit: inactive

Results for Cc1c(OCc2nn[nH]n2)ccc2c3c(c(=O)oc12)CCCC3 ?
Spn PMK inh: 4; A340 absorber: 1.1; NADH enzymes: 2%; Fluor 339 460: 3.8*; Spn MK inh: 0

What do the screens show for `COc1ccc(-n2c(=O)c3c4c(sc3n3c(C)nnc23)COC(C(C)C)C4)cc1` (stereo not drawn)?
Spn PMK inh: 8; A340 absorber: 1; NADH enzymes: 5%; Fluor 339 460: 1.1; Spn MK inh: 6; DPM-DC inhibit: inactive

What do the screens show for `N#Cc1ccccc1Cn1c(=O)n(Cc2ccc(C(=O)NCc3ccco3)cc2)c(=O)c2ccccc21`?
Spn PMK inh: 7; A340 absorber: 0.99; NADH enzymes: 1%; Fluor 339 460: 1.1; Spn MK inh: 0; DPM-DC inhibit: inactive

Results for CC1(C)Cc2c(C#N)c(NCCc3ccccc3)nc(-c3ccco3)c2CO1 ?
Spn PMK inh: 0; A340 absorber: 1.1; NADH enzymes: 0%; Fluor 339 460: 2.3*; Spn MK inh: 0

What do the screens show for `Cc1ccc(-c2nc3cc(NC(=O)C(C)C)ccc3o2)cc1C`?
Spn PMK inh: 12; A340 absorber: 1; NADH enzymes: 3%; Fluor 339 460: 3*; Spn MK inh: 4

Results for C/C(Cl)=C\Cn1c(N2CCCCCC2)nc2c1c(=O)n(C)c(=O)n2C ?
Spn PMK inh: 13; A340 absorber: 0.99; NADH enzymes: 6%; Fluor 339 460: 1.1; Spn MK inh: 6; DPM-DC inhibit: inactive

Results for CC(=O)Nc1ccc(C2Nc3ccccc3C(=O)N2C2CCCCC2)cc1 (stereo not drawn) ?
Spn PMK inh: 10; A340 absorber: 1; NADH enzymes: 7%; Fluor 339 460: 2.2*; Spn MK inh: 3

How did CC(C)(C)C(=O)Nc1ncc(C(F)(F)F)cc1Cl do in these assays?
Spn PMK inh: 11; A340 absorber: 1; NADH enzymes: 6%; Fluor 339 460: 1.1; Spn MK inh: 7; DPM-DC inhibit: inactive

Results for Cc1nc2ccc(NC(=O)N3CCSCC3)cc2nc1C ?
Spn PMK inh: 0; A340 absorber: 1.1; NADH enzymes: 3%; Fluor 339 460: 1.9; Spn MK inh: 5

What do the screens show for `COc1cccc(OC)c1OCC(O)CN1CCN(c2ccccc2)CC1` (stereo not drawn)?
Spn PMK inh: 28*; A340 absorber: 0.97; NADH enzymes: 15%; Fluor 339 460: 1.1; Spn MK inh: 16; DPM-DC inhibit: inactive

What do the screens show for `Cc1c(C)c2ccc(OCc3ccc(C(=O)O)o3)c(C)c2oc1=O`?
Spn PMK inh: 7; A340 absorber: 1; NADH enzymes: 4%; Fluor 339 460: 3.9*; Spn MK inh: 1

How did C=CCn1c(SCC(=O)N2CCOCC2)nc(O)c(Cc2ccccc2)c1=O do in these assays?
Spn PMK inh: 7; A340 absorber: 1; NADH enzymes: 4%; Fluor 339 460: 1.1; Spn MK inh: 5; DPM-DC inhibit: inactive

Results for O=C1c2ccccc2NC(c2ccccn2)N1c1ccc(Cl)cc1 (stereo not drawn) ?
Spn PMK inh: 14; A340 absorber: 0.98; NADH enzymes: 10%; Fluor 339 460: 4.8*; Spn MK inh: 5

Results for O=C(CC1Nc2ccccc2NC1=O)c1ccccc1 (stereo not drawn) ?
Spn PMK inh: 0; A340 absorber: 1; NADH enzymes: 3%; Fluor 339 460: 1.1; Spn MK inh: 8; DPM-DC inhibit: inactive

How did Cc1cccn2c(=O)c3cc(C(=O)NCCCN4CCCC4=O)n(C)c3nc12 do in these assays?
Spn PMK inh: 12; A340 absorber: 1.1; NADH enzymes: 6%; Fluor 339 460: 5*; Spn MK inh: 0
